# An excerpt weighted towards active compounds, which were near 1.2% of everything screened.
# RAD52 anneal inh = RAD52 DNA annealing inhibitors, primary screen, biochemical, FRET, single point, set 2. DNA repair protein RAD52 homolog (Homo sapiens), P43351. recombinant RAD52 DNA annealing, FRET fluorescence. inhibition, % at 18.7 µM. 0.46% of 360,000 active. AID 651710, 2012;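 active means every replicate showing at least 50% inhibition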
# N-glyco inh = increase of ERlucT glycosylation luciferase signal, primary screen, N-linked glycosylation inhibitor project, D54 ERlucT cells, luminescence, set 2 | AID 588692, 2011 | reporter increase, % at 12.5 µM | D54 ERlucT glycosylation luciferase reporter, 24 h; percent of 100 nM tunicamycin response | 0.23% of 360,000 active;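 active means mean luciferase reporter signal, scaled so untreated is 0 and the glycosylation-blocking control 100, at or above a set limit in every replicate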;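 further: luciferase carries N-glycosylation sites so blocking glycosylation raises the light; 0% = median of neutral control wells and 100% = median of 100 nM tunicamycin wells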
# NSD2 HMT inh = NSD2 histone methyltransferase inhibitors, primary screen, biochemical, AlphaScreen, single concentration, set 2 | Histone-lysine N-methyltransferase NSD2 (Homo sapiens), O96028 | NSD2 peptide methylation, 120 min | inhibition, % at 12.5 µM | 0.54% of 310,000 active; in the data active means inhibition above about 50%
# RAD54 branch = inhibitors of human RAD54 branch migration, primary screen, biochemical, fluorescence, single point; inhibition, % at 10.4 µM; DNA repair and recombination protein RAD54-like (Homo sapiens), Q92698; 0.14% of 360,000 active; RAD54 Holliday junction branch migration, FAM/BHQ fluorescence;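 active means mean normalized replicate activity at least 40 and at least half of replicates scoring 40 or more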;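 further: 0% = median of neutral control wells and 100% = median of positive control wells; inhibitors cause a drop in the FAM fluorescence signal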
# Target sequence (Q92698 whole entry, looked up): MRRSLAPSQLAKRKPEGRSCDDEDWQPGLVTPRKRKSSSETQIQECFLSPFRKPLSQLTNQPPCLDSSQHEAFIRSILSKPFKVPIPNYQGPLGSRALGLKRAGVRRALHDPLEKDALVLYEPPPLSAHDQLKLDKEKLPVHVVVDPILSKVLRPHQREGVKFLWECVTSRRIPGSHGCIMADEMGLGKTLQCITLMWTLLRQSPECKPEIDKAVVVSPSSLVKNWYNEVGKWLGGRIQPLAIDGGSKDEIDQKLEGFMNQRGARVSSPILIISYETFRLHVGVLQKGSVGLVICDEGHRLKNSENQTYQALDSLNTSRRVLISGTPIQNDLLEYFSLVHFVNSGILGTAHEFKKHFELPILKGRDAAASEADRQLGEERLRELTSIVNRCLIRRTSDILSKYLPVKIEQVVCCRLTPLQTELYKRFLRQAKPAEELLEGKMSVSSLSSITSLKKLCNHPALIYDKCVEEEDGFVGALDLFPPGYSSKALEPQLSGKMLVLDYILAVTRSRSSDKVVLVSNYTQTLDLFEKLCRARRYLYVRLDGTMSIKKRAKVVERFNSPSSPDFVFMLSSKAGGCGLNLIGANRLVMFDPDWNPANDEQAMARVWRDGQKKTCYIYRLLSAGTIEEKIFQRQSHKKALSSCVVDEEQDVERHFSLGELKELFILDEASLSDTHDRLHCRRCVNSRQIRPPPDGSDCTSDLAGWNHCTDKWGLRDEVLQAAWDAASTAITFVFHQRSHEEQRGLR
# CASP6 VEID inh = human caspase-6 inhibitors, primary screen, biochemical, VEID-R110 fluorescence, single point, set 2 | 0.53% of 350,000 active | purified caspase-6, Z-VEID-R110 cleavage fluorescence | P55212 | inhibition, % at 12.5 µM;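 active means mean inhibition across replicates at least about 35%, with every replicate also reaching that limit, limit read from the data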;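 further: 0% = median of neutral control wells and 100% = no fluorescence left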
# AlphaScreen art = AlphaScreen signal interference with preloaded methylated product, dose response, artefact control for NSD2 inhibitor project, biochemical, cherry-picked samples | shares compounds with NSD2 HMT inh | AlphaScreen artifact counterscreen, preloaded methylated H4 peptide | AC35, µM (highest dose often 10 µM), for inactives: top-dose activity change, negative = signal loss | 9.4% of 1,500 active | AID 1053174, 2014; call rule not given here
# Starred values were filed as active, the others as inactive; nt = no result given.
SMILES,RAD52 anneal inh,N-glyco inh,NSD2 HMT inh,RAD54 branch,CASP6 VEID inh,AlphaScreen art
CC(C)=CCC1=C(OCC(=O)O)C(=O)c2ccccc2C1=O,-18.2,4.5,127.0*,nt,nt,-1.9%
CCC(=O)N(C)C[C@@H]1Oc2ncc(C#Cc3ccccc3)cc2C(=O)N([C@@H](C)CO)C[C@@H]1C,2.7,nt,nt,-3.8,-0.5,nt
COCCNC(=O)C[C@H]1CC[C@H]2[C@@H](COc3ccc(NC(=O)Nc4ccccc4)cc3C(=O)N2C)O1,-3.1,nt,nt,-1.0,0.3,nt
COc1cc(/C=C2\C(=O)ON=C2c2ccc(Cl)cc2)ccc1O,-113.5,nt,60.9*,nt,4.4,-4.2%
O=[N+]([O-])c1ccc(N(CC(O)CN2CCCCC2)S(=O)(=O)c2ccccc2)cc1 (stereo not given),-6.8,-1.5,67.7*,2.9,-4.1,-1.2%
COCCn1c(N)c(N(Cc2ccccc2)C(=O)c2cc(=O)[nH]c3ccccc23)c(=O)[nH]c1=O,4.7,3.3,93.3*,-3.5,1.5,-5.5%
O=C(NC1=C(NC2CCS(=O)(=O)C2)C(=O)c2ccccc2C1=O)c1ccccc1 (stereo not given),-21.6,5.2,109.0*,-3.7,95.2*,-1.4%
Cn1c(=O)[nH]c2nnc(-c3ccc(Cl)c(Cl)c3)nc2c1=O,-13.6,-8.0,106.6*,-0.6,-3.6,-1.6%
C[C@H]1CN([C@@H](C)CO)S(=O)(=O)c2ccc(-c3cncnc3)cc2O[C@@H]1CN(C)C,5.4,nt,nt,-1.6,0.9,nt
COc1cccc(C(O)c2nc(-c3ccc(F)cc3OC)cs2)c1 (stereo not given),-9.0,-1.1,-1.3,6.7,1.3,nt
NC(=O)c1cc(N)ccc1N1CCCCC1,-15.5,0.4,-0.7,nt,11.0,nt
COc1ccc(-c2nnc(SCC(=O)c3ccc(O)cc3O)o2)cc1,-17.5,0.1,81.5*,3.4,4.1,-3.2%
O=C(CN1CCOCC1)NCC[C@H]1CC[C@H](NS(=O)(=O)c2ccc(F)cc2)[C@@H](CO)O1,1.8,nt,nt,-2.5,-1.1,nt
N=C1SCC(=O)N1c1ncc(Cc2cccc(Cl)c2)s1,-6.7,2.5,80.0*,-4.5,-6.0,-0.6%
O=C(c1ccccc1)N1CC[C@@H]2[C@H]1c1cc(C#Cc3cccnc3)ccc1N[C@@H]2CO,-39.0,nt,nt,5.4,0.1,nt
CCN1CCN(CCCNC(=O)c2ccc3c(c2)NC(=O)/C(=C\c2cccc(C)c2)S3)CC1,44.5,-11.5,50.9*,65.6*,-81.5,-4.9%
COc1cccc(-c2ccc([C@H]3[C@H](CO)N4CCCCN(C(=O)NC(C)C)C[C@@H]34)cc2)c1,-5.8,nt,nt,3.8,1.7,nt
COC1=CC(=O)c2c(ccc3ncnc(N)c23)C1=O,0.8,-20.4,121.6*,nt,99.8*,3.3%
Cc1ccc(C(=O)Nc2ccc(Cl)cc2C(F)(F)F)c(Cl)c1,-0.9,-0.2,187.9*,-7.7,3.1,0.7%
CN1CCN(C(=O)c2ccc3nc(-c4ccc(F)cc4)c(-c4ccc(F)cc4)nc3c2)CC1,nt,nt,4.1,nt,nt,nt
COc1ccc(C#Cc2ccc3c(c2)[C@H]2[C@H](CCN2C(=O)c2ccncc2)[C@H](CO)N3)cc1,nt,nt,nt,1.1,nt,nt
CC1CCCN(S(=O)(=O)c2ccc(NC(=O)CN3CCN(C)CC3)cc2)C1 (stereo not given),nt,-3.6,90.0*,-0.6,nt,-0.4%
C[C@H]1CN([C@@H](C)CO)C(=O)c2cc(C#Cc3cccnc3)cnc2O[C@@H]1CN(C)Cc1ccc(F)cc1,10.2,nt,nt,-3.2,nt,nt
CCCC(=O)N1CCCC1(C)C(=O)Nc1ccc2c(c1)CCN2C(C)=O (stereo not given),-7.2,1.4,-3.8,-6.3,0.1,nt
O=C(NCc1ccco1)c1scc2c1OCCO2,nt,-1.7,90.1*,-13.9,nt,-1.6%
COc1ccc2c3c(n(C)c2c1)[C@H](CO)NCC31CCN(Cc2ccncc2)CC1,-7.1,nt,nt,nt,3.0,nt
Cc1ccc(O)c(NC(=O)Cc2cccc3ccccc23)c1,nt,nt,-0.8,nt,nt,nt
CCOC(=O)N1CCN(C(=O)C2CCN(c3nnc(-n4cccc4)s3)CC2)CC1,-10.5,0.7,nt,-3.4,-0.6,nt

# High-throughput results: PubChem BioAssay, Broad Institute
